Assay [1] in a line: qHTS assay for measurement of the activity of small molecule inhibitors on Zika virus induced Caspase-3 activity in human iPSC derived neural progenitor cells (hNPCs) (AID 1224857). Note: % of control where 0% means no effect; nearly all actives have a fitted effect of over 65% in size. The following applies: hNPCs ZIKV-induced caspase-3/7, Caspase-Glo luminescence, 6 h; series mostly up to 45.7 µM. The gist of the method:
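Zika virus (2 FFU/cell) infection of human iPSC-derived NPCs, 6 h, following 1 h compound preincubation. Read-out: Caspase-Glo 3/7 luminescence.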
In general terms: Quantitative high-throughput screening tests each substance at several concentrations.

Assay [2] in a line: P-glycoprotein substrates identified in KB-8-5-11 adenocarcinoma cell line, qHTS therapeutic library screen (AID 1346987). Note: nearly all actives have a fitted effect of over 65% in size. The following applies: KB-8-5-11 (P-gp overexpressing) viability, CellTiter-Glo, 72 h; series mostly up to 44.5 µM. The gist of the method: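 Human cervical adenocarcinoma KB-8-5-11 cells, selected in colchicine to over-express P-gp and assayed without it, were exposed for 72 h to titrated compounds. An ATP-based luminescent viability signal gave AC50.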

The target of assay [3] is T1, Hexokinase-4 (Homo sapiens) + Glucokinase regulatory protein (Homo sapiens) (UniProt P35557+Q14397). Nature of the assay: qHTS assay for inhibitors of recombinant human GCK-GKRP interaction: Diaphorase-coupled assay (AID 743205). The following applies: G6PDH/diaphorase resorufin fluorescence; series mostly up to 57.5 µM. The gist of the method: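 Resorufin fluorescence (525/590 nm), read each minute over 30 min, reports GCK activity coupled via G6PDH and diaphorase. Reaction: 10 nM GST-GCK, 10 nM FLAG-GKRP, 5 mM glucose, 0.4 mM ATP, 0.15 mM NADP+, 0.1 mM resazurin.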
T1 sequence (P35557 whole entry, looked up): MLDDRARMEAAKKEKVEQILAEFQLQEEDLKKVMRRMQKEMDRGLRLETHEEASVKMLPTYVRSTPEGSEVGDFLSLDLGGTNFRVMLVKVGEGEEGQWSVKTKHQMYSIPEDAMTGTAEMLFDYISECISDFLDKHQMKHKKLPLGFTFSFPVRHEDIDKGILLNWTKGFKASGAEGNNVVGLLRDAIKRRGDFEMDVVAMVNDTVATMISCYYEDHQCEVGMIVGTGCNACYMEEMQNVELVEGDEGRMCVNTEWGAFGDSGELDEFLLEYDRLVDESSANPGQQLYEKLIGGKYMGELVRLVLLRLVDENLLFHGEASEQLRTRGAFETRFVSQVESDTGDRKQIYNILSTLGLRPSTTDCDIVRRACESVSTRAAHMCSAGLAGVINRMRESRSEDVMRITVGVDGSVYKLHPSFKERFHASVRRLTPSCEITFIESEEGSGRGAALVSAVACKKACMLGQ
T1 sequence (Q14397 whole entry, looked up): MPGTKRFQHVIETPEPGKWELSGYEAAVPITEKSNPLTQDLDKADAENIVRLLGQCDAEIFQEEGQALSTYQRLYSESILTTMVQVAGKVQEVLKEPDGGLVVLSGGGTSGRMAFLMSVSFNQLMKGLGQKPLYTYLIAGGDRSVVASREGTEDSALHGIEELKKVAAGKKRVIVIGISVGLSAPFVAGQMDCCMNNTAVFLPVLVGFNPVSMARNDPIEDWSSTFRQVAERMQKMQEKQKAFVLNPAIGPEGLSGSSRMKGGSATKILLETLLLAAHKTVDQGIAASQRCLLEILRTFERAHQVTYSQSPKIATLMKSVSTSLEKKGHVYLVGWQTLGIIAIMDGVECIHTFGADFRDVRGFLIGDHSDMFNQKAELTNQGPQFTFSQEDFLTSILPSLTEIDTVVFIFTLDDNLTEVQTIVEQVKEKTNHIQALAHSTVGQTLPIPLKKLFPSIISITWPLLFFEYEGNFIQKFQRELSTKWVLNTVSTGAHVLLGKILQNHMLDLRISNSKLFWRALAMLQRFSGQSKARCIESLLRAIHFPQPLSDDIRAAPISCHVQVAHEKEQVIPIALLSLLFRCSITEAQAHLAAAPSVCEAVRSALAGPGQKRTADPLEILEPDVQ

In assay [4] the target is T1, Hexokinase-4 (Homo sapiens) + Glucokinase regulatory protein (Homo sapiens). Kind of assay: qHTS assay for inhibitors of recombinant human GCK-GKRP interaction: ADP-Glo assay (AID 743206).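 Note: plate controls were DMSO plus enzyme for no effect and no enzyme for full effect.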 The following applies: ADP-Glo luminescence, 60 min, 0% = vehicle-only wells with enzyme present; series mostly up to 76.9 µM. The gist of the method:
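Pin-transferred compounds meet a 15 nM GST-GCK/15 nM FLAG-GKRP/2 uM S6P mix (dispense concentrations). ATP is then added to 0.4 mM final with 5 mM glucose, and the reaction runs 60 min at room temperature. ADP is quantified luminescently.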

Assay [5] has the same target. Nature of the assay: qHTS assay for inhibitors of recombinant human GCK-GKRP interaction: HTRF assay (AID 743207).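 Note: 0% = DMSO with GCK present and -100% = DMSO wells lacking GCK.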 The following applies: recombinant GCK-GKRP HTRF binding, 60 min, with sorbitol-6-phosphate; series mostly up to 57.5 µM. The essentials: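 HTRF read-out (ex 320 nm; 615/665 nm emission) after 60 min RT equilibration of 5 nM GST-GCK, 5 nM FLAG-GKRP, 2 uM S6P, compound and anti-FLAG/anti-GST detection antibodies; signal normalized between DMSO wells with and without GCK.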

Assay [6] can be described thus: qHTS Assay for Identifying Gametocytocidal Compounds (AID 743244).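 For max response: % is set by controls: 0 for no effect and ±100 for the full control effect; actives lower the fluorescent signal which means gametocytes are killed.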 Note: potency is the fitted concentration of half-maximal effect. The following applies: P. falciparum 3D7 stage III-V gametocytes, alamarBlue, 72 h; max response: active compounds read low. The essentials: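 Fluorescence at Ex 525/Em 598 nm, recorded 24 h after alamarBlue addition, reports residual metabolic activity of 3D7 gametocytes (stages III–V) following 72 h compound exposure at 37 °C, 5% CO2.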

Assay [7] concerns the target Atrial natriuretic peptide receptor 1 (Homo sapiens) (UniProt P16066). Kind of assay: Natriuretic polypeptide receptor (hNpr1) antagonism - Pilot screen (AID 1347049; calls by dose curve;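 note: agonist-evoked cGMP luminescence read 20 min after hNppA addition; % is set by controls: 0 for no effect and ±100 for the full control effect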). The following applies: hNpr1 cells, antagonist mode cGMP read-out; series mostly up to 57.5 µM. The essentials:
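cGMP-sensor HEK293/hNpr1 cells, 1500/well, plated overnight at 37C. 2% GloSensor reagent, 2 h RT. Compound (23 nL pin transfer) 30 min RT, baseline luminescence pre-read. 0.1 nM hNppA, 20 min RT, post-read.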

A short description of assay [8]: qHTS assay for small molecule agonists of the antioxidant response element (ARE) signaling pathway measured by Nrf2-dependant transcriptional activity - cell viability counter screen (AID 720653; active = well fitted curve in the direction sought with a large enough effect in the repeat runs; an effect the other way counts as inactive or inconclusive; note: % is set by controls: 0 for no effect and ±100 for the full control effect). The following applies: ARE-bla HepG2 viability, CellTiter-Glo ATP luminescence, 16 h; max response: active compounds read low. The essentials:
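ARE-bla HepG2 cells treated with compounds for 16 h at 37C; this counter screen measures viability as intracellular ATP by CellTiter-Glo luminescence after 30 min at room temperature.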

Assay [9] in a line: qHTS assay for cell viability of HEK293 cells (AID 743288). Note: % is set by controls: 0 for no effect and ±100 for the full control effect; nearly all actives have a fitted effect of over 50% in size. The following applies: ATP luminescence (CellTiter-Glo), 18 h, active compounds read low. The essentials:
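ATP luminescence (CellTiter-Glo) reports metabolically competent cell number after parental HEK293 cells, 2,000/well, were treated with DMSO-dissolved compounds for 18 h at 37 C; reagent incubation 30 min, room temperature.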

The nature of assay [10]: qHTS assay for cell viability of the p53RE-bla HCT-116 cell line (AID 743292). Note: % is set by controls: 0 for no effect and ±100 for the full control effect; nearly all actives have a fitted effect of over 55% in size. The following applies: p53RE-bla HCT-116 viability, ATP luminescence, 16 h; series mostly up to 95 µM. The gist of the method: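 CellSensor p53RE-bla HCT-116 cells (4,000/well) pre-incubated 5 h at 37 C, then exposed to compounds in DMSO for 16 h at 37 C. Viability read as ATP content by CellTiter-Glo luminescence after 30 min at room temperature.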

A short description of assay [11]: qHTS assay for measurement of the activity of small molecule inhibitors on Zika virus induced Caspase-3 activity in human astrocytoma cells (AID 1224859).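 Note: plate controls were ZIKV-infected untreated cells for no effect and uninfected cells for full effect.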 The following applies: SNB-19 ZIKV-induced caspase-3/7, luminescence, 6 h; series mostly up to 45.7 µM. The essentials: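 Caspase activation in ZIKV-infected SNB-19 cells (2 FFU/cell, 6 h) measured by Caspase-Glo 3/7 luminescence after 30 min RT; compound pre-incubated 1 h; normalised to uninfected and infected controls.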

A short description of assay [12]: qHTS assay for small molecule agonists of the antioxidant response element (ARE) signaling pathway measured by Nrf2-dependant transcriptional activity (AID 720636; active = well fitted curve in the direction sought with a large enough effect in the repeat runs; an effect the other way counts as inactive or inconclusive; note: % of control where 0% means no effect). The following applies: ARE-luc HepG2, Nrf2 luciferase reporter, 16 h; series mostly up to 92.4 µM. The gist of the method: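 ARE-luc HepG2 cells carrying an Nrf2-responsive luciferase reporter, in medium with 1% dialyzed FBS, exposed to compound for 16 hr at 37 C, 5% CO2. Luminescence read 30 min after ONE-Glo addition.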

Assay [13] can be described thus: qHTS assay for small molecule antagonists of the retinoid-related orphan receptor gamma (ROR-gamma) signaling pathway - cell viability counter screen (AID 720652; active = well fitted curve in the direction sought with a large enough effect in the repeat runs; an effect the other way counts as inactive or inconclusive;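 note: CHO reporter cells with doxycycline-induced ROR-gamma expression; compound exposure lasted 16 hr before ATP read; % is set by controls: 0 for no effect and ±100 for the full control effect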). The following applies: RORgamma reporter cell line viability counter screen; series mostly up to 92.2 µM. The essentials: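 ATP-based viability readout in the ROR-gamma reporter CHO cells after 16 hr compound exposure under doxycycline induction.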

Values joined by “and” are separate entries in the source; they are usually repeats but may differ in a detail not shown here. Identical values can stand only once. Values without a mark were called inactive. Records with an inconclusive call do not appear. Active and inactive are the calls of the source. Unless noted, calls come from the whole dose curve; as a rule, active = well fitted curve in the direction sought with a large enough effect; inconclusive = small, poorly fitted or top-dose-only effect, or another doubt; inactive = no such curve, though single readings can be large; an effect the other way counts as inactive or inconclusive.

Chain of Atrial natriuretic peptide receptor 1 (Homo sapiens) (P16066 whole entry, looked up): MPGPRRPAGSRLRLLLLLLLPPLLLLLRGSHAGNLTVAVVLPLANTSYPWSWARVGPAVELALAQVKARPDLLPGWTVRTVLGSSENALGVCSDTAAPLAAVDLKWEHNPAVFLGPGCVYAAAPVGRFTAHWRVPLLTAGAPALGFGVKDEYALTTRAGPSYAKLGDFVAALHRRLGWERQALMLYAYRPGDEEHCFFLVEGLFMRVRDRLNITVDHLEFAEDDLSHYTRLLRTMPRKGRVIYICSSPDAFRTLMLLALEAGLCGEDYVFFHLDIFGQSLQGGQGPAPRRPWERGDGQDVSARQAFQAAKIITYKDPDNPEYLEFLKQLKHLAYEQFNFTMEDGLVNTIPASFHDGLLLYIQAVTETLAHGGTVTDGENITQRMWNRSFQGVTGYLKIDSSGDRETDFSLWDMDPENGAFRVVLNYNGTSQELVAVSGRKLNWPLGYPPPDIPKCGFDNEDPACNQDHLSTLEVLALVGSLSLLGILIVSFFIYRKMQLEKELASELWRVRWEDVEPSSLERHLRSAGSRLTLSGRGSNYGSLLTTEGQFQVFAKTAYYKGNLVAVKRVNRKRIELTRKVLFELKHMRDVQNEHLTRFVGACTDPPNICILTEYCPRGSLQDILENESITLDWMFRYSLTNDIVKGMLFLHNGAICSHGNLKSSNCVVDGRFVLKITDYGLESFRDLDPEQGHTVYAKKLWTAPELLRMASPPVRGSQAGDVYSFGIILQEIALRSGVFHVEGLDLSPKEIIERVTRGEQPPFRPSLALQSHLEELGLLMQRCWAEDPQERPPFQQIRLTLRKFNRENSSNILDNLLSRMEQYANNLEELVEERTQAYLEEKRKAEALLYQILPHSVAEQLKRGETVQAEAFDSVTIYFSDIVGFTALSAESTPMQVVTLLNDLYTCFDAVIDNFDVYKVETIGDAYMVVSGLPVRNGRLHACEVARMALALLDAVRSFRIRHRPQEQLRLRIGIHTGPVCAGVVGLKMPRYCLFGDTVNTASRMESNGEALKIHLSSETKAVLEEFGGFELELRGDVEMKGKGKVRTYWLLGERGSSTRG

Regarding `C[N+](C)(CCOc1ccccc1)Cc1cccs1`, the Potency result in assay [1] and in assay [2] was “inactive” in each case.

`N[C@@H](Cn1ccc(=O)c(O)c1)C(=O)O`: the outcome in assay [3], in [4] and in [5] was inactive. The max response in [6] is 9.87%. For the same compound, the Potency result in assay [1] and in assay [7] was “inactive” each time. Further, in assay [2], the outcome is “inactive [at 5.11 µM]”.

As to `CCCCCCCCCCCCCCCC[n+]1ccccc1`, the max response is -10.4% in [8] and -27.3% in assay [9]. In addition, the Potency result in assay [10] and in [1] was “inactive” in each case.

As for `CCCC(=O)O[C@]1(C(=O)CCl)[C@@H](C)C[C@H]2[C@@H]3CCC4=CC(=O)C=C[C@]4(C)[C@@]3(F)C(=O)C[C@@]21C`, the max response in assay [6] was 13.2%. The Potency result in [1] was “inactive”. Further, the outcome in [11] was inactive.

On to `CC1(C)O[C@@H]2C[C@H]3[C@@H]4CCC5=CC(=O)C=C[C@]5(C)[C@@]4(F)[C@@H](O)C[C@]3(C)[C@]2(C(=O)CO)O1`, for which the max response in [6] is -0.0995%. In addition, the Potency result in [1] was “inactive”. In assay [11], the compound was called inactive.

In the case of `CC1CN(c2cc3c(cc2F)c(=O)c(C(=O)O)cn3-c2ccc(F)cc2F)CCN1` (stereo not drawn), the max response in assay [6] was -18.1%. For the same compound, the results for the activity change, negative = inhibition in assay [1] and in assay [11] were -6.17% [at 4.53 µM] and -1.94% [at 4.53 µM], respectively.

Turning to `c1ccc(C(O[C@H]2CCCN(CCc3ccc4c(c3)OCO4)C2)c2ccccc2)cc1`, the max response in assay [6] is -6.18%. Also, the Potency result in assay [1] is “inactive”.

For the compound `CCC1=C[C@@H]2CN(C1)Cc1c([nH]c3ccccc13)[C@@](C(=O)OC)(c1cc3c(cc1OC)N(C)[C@H]1[C@@](O)(C(=O)OC)[C@H](OC(C)=O)[C@]4(CC)C=CCN5CC[C@]31[C@@H]54)C2`, the Potency in assay [6] is 11.2 µM (active). The Potency entry in assay [1] is “inactive”. Besides, the call in assay [11] was inactive.

Turning to `C=CCNc1nc(NCC=C)nc(N2CCN(C(c3ccc(F)cc3)c3ccc(F)cc3)CC2)n1`, the result in [11] was inactive.

As for `CCOC(=O)NNc1nncc2ccccc12`, the max response in assay [6] was -13.4%. Moreover, the Potency result in [1] is “inactive”. The compound was called inactive in [11].

As for `O=C(O)CNC(=O)CNC(=O)CNC(=O)CSC(=O)c1ccccc1`, the max response in assay [6] was 0.93%. The Potency result in assay [1] and in [2] was “inactive” each time.

`O=C1CC[C@H](C(=O)N2CCCCC2)N1`: the max response in [6] is -15.9%. Also, in assay [1], the Potency entry is “inactive”. In assay [11], the result was inactive.

Take `CC(=O)N[C@@H](CCC(N)=O)C(=O)O`: the max response in assay [6] is 4.31%. For the same compound, the Potency result in [1] and in [2] was “inactive” each time.

As for `Cc1nc([N+](=O)[O-])cn1-c1ccc([N+](=O)[O-])cc1`, the max response in [6] is 9.29%. Moreover, the Potency entry in assay [1] was “inactive”. Further, the call in assay [11] was inactive.

As for `CCCCCCCCCCCC[N+](C)(C)Cc1ccccc1`, in assay [12], the call was inactive. In addition, the max response in [8] is -5.65%; in assay [9], -18.2%. The Potency result in assay [10] is “inactive”.

Take `Nc1cccc2c(N)cccc12`: the result in assay [13] was inactive. Further, in [9], the max response is -10.7% and -9.55%. Besides, the Potency entry in assay [10] was “inactive”.

Consider `Nc1ncnc2n[nH]c(Nc3ccc(F)cc3)c12`, for which the result in [3], in [4] and in assay [5] was inactive. Moreover, in [7], the Potency result is “inactive”.

In the case of `Cn1cnc2c(NCc3ccccc3)nc(NCCO)nc21`, the result in [3], in [4] and in assay [5] was inactive. In addition, in assay [7], the Potency entry was “inactive”.

(Values after PubChem BioAssay (NCATS).)
